Bioassay records: PubChem, National Center for Advancing Translational Sciences (NCATS)
In the library only some 4.8% were active in any assay of this set; here they are far more common.
USP1 inh: inhibitors of human USP1/UAF1 deubiquitinase; O94782; recombinant USP1/UAF1, Ub-Rhodamine cleavage fluorescence; Potency, µM (top dose mostly 57.1 µM), for the others: top-dose activity change, negative = inhibition, usual class: inhibitors; 390,000 tested, 0.23% active; AID 743255; note: potency is the fitted concentration of half-maximal effect; % is set by controls: 0 for no effect and ±100 for the full control effect; nearly all actives have a fitted effect of over 60% in size
Target sequence (O94782 whole entry, looked up): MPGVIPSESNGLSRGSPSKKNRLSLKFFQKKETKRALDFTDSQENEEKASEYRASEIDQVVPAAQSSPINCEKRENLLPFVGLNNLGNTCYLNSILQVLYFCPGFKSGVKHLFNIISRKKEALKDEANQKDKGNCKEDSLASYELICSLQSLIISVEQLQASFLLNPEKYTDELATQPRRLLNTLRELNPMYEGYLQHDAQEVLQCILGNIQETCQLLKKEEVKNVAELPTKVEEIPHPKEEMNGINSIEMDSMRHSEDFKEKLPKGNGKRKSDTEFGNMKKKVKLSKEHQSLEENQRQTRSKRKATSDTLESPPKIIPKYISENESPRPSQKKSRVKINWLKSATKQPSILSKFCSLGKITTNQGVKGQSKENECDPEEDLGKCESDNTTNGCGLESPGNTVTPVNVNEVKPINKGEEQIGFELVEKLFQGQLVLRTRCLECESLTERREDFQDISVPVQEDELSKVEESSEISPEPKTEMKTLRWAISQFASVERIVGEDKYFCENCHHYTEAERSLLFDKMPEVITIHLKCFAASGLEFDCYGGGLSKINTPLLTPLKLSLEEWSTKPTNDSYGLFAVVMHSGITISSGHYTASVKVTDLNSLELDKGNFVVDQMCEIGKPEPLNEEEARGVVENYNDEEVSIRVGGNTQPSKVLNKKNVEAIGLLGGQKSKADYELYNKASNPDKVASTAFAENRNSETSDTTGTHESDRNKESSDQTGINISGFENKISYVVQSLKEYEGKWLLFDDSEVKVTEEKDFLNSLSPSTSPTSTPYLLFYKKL
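USP1/UAF1 complex at 1 nM was preincubated with compound for 15 min at room temperature, then Ub-Rho substrate (150nM final) was added. Fluorescence (480/540 nm) was read kinetically, 6 reads every 60 seconds.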
S2 tox: reduces viability in counter-screen for ATXN expression inhibitors; Potency, µM (series often up to 56.7 µM), hits mostly cytotoxic; 400,000 tested, 0.49% active; S2 cells (HEK-293 line with an ATXN2-luciferase reporter) viability, CellTiter-Fluor protease fluorescence, 24 h; AID 651635; note: potency is the fitted concentration of half-maximal effect; nearly all actives have a fitted effect of over 40% in size
ATXN2 expr inh: ATXN2 expression inhibition | HEK-293 ATXN2-luciferase reporter, luminescence, 24 h | 360,000 tested, 0.72% active | Potency, µM (top dose mostly 57 µM), for the others: at the top dose activity change, negative = inhibition, hits mostly inhibitors; note: potency is the fitted concentration of half-maximal effect; % is set by controls: 0 for no effect and ±100 for the full control effect; nearly all actives have a fitted effect of over 55% in size
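qHTS (up to 57 uM final) was run with 24 h compound exposure of reporter cells at 37 °C. Each well was multiplexed: SteadyGlo luminescence measured ATXN2-luciferase expression after a fluorogenic Gly-Phe-AFC viability readout (25 uM final).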
IL-1B inflam inh: inhibitors of inflammasome signaling (IL-1 beta secretion). THP-1 LPS/ATP IL-1B secretion, AlphaLISA, 16 h; active compounds read low. activity change, % at 57.5 µM. 360,000 tested, 4.7% active; in the data active = activity change below about -50%; inconclusive = mostly about -30% to -49%; note: % is set by controls: 0 for no effect and ±100 for the full control effect
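Secreted IL-1B measured by AlphaLISA bead assay after 16 h compound exposure of THP-1 cells; compounds (final up to 57.5 uM) added 1 h before LPS (250 ng/mL) and ATP (1.25 mM) stimulation; lower signal means less secretion.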
USP2a inh: inhibitors of human ubiquitin-specific protease USP2a; O75604; USP2 core, Ub-CHOP2 coupled fluorogenic reporter, 485/531; Potency, µM (titrated, usually from 38.3 µM), for the others: at the top dose activity change, negative = inhibition, hits mostly inhibitors; 330,000 tested, 0.01% active; AID 463254;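 note: potency is the fitted concentration of half-maximal effect; plate controls were DMSO wells for no effect and full inhibition by NEM control for full effect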
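USP2 core (10nM final) preincubated 30min RT with compound in 20mM Tris-HCl pH 8.0, 2mM CaCl2, 2mM beta-mercaptoethanol, 0.05% CHAPS; 25nM Ub-CHOP2 plus 25nM reporter substrate added, fluorescence (Ex485/Em531) read after 60min.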
Numbers without * were called inactive; i = inactive; ? = inconclusive; nt = not tested or not shown. Unless noted, calls come from the whole dose curve; as a rule, active = well fitted curve in the direction sought with a large enough effect; inconclusive = small, poorly fitted or top-dose-only effect, or another doubt; inactive = no such curve, though single readings can be large; an effect the other way counts as inactive or inconclusive.

SMILES | USP1 inh | S2 tox | ATXN2 expr inh | IL-1B inflam inh | USP2a inh
CCOC(=O)/C=C(\C)Sc1cc(O)c2ccccc2c1O | 7.9µM* | ? | nt | -62* | -1%
COc1cc(NC(=O)c2cc(Cl)nnc2Cl)cc(OC)c1OC | -5% | i | nt | ? | 1%
CCCCc1c(-c2ccc(F)cc2F)ncn1CCc1ccccc1OC | nt | nt | ? | -71* | nt
Cc1ccc2c(c1)nnn2C1CCN(CC(=O)NCCc2ccccc2)CC1 | -3% | i | -16% | -68* | 1%
O=C(Nc1ccccc1)Nc1ccc2ncoc2c1 | -3% | nt | 44% | -63* | -1%
Nc1nccnc1C(=O)OCC(=O)Nc1ccc2[nH]c(=O)[nH]c2c1 | ? | i | -2% | 3 | 0%
CC(C)(C)c1nc(SCC(=O)NC2CCCC2)c2ccccc2n1 | -8% | i | 2% | -62* | -1%
Cc1ccc(-n2cc(CN(C)CCc3cn[nH]c3)c(-c3cccc(C)c3)n2)cc1 | 1% | i | ? | -19 | -1%
C/C(=N/Nc1ccnc2cc(Cl)ccc12)c1ccc(O)cc1 | -5% | ? | -34% | -54* | -2%
C[n+]1ccc(/C=C/c2c[nH]c3ccc(F)cc23)cc1 | 28µM* | i | -18% | 31 | ?
CCn1c(=S)sc2c(=O)n(CC(=O)Nc3ccccc3)c(C)nc21 | -17% | i | -19% | -6 | -1%
CC1=CC(=C2C(=O)c3ccccc3C2=O)C=C(C)N1Cc1ccco1 | -12% | i | 17% | -62* | -7%
CN(C)c1ccc(/C=N/NC(=O)CN(c2cccc(Cl)c2)S(C)(=O)=O)cc1Br | -7% | ? | ? | -50* | -5%
CCCCNc1nc(N)nc(-c2cc(Cl)ccc2O)n1 | -21% | i | 91% | -84* | 0%
Clc1ccc2nc(-c3ccc(Cl)nc3)[nH]c2c1 | -6% | i | 36% | -68* | 2%
CCN1C(=O)[C@H]2[C@@H](c3ccc(-c4cccc(Cl)c4)c(OC)c3)N3CCCC[C@@]3(C(=O)OC)[C@H]2C1=O | -29% | i | -25% | -62* | 1%
C[C@H](CO)N1C[C@H](C)[C@@H](CN(C)S(=O)(=O)c2cccs2)Oc2ccc(NS(=O)(=O)c3ccccc3)cc2C1=O | -27% | i | -5% | -17 | 1%
CCc1nn2cc(C(=O)c3cc(Cl)ccc3O)cnc2c1-c1ccc(F)cc1 | -13% | i | ? | -77* | 0%
Cc1c(C(=O)NCc2cccs2)sc(=O)n1Cc1ccc(S(C)(=O)=O)cc1 | nt | i | -10% | ? | nt
Nc1ccc(S(=O)(=O)Nc2cnc3ccccc3n2)cc1 | ? | i | 9% | 10 | 2%
CCOC(=O)C1C(=O)NC(C(=O)OCC)(C(=O)OCC)C1CC (stereo not given) | 4% | i | 3% | -9 | nt
CC(C)(C)NC(=O)CN1CCN(C(=O)CCl)CC1 | -3% | ? | -12% | -79* | 2%
Cc1ccc(N=Nc2ccc(O)c3ncccc23)cc1C | -13% | ? | -38% | 103 | 2%
CCN1C(=O)[C@H]2[C@@H](c3ccc(-c4ccc(F)cc4)c(OC)c3)N[C@@](Cc3ccccc3)(C(=O)OC)[C@H]2C1=O | ? | i | -10% | -62* | 4%
COc1cccc(CNC(=O)c2c(OC)cc(=O)n3c2CCN(C(=O)C2CC=CCC2)CC3)c1 (stereo not given) | nt | i | nt | nt | nt
SMILES | USP1 inh | S2 tox | ATXN2 expr inh | IL-1B inflam inh | USP2a inh
Nc1nonc1C(=O)NCCNCc1cc(Br)ccc1OCc1ccccc1F | -19% | i | ? | -56* | 1%
CCN(CC)c1ccc2cc(C(=O)c3cccs3)c(=O)oc2c1 | nt | nt | 22% | -52* | nt
CCN(CC)CCCNc1nc(-n2nc(C)cc2C)nc2sc3c(c12)CC(C)(C)OC3 | -18% | i | 20% | -57* | 1%
Cn1c(=O)oc2cc(NC(=O)CCl)ccc21 | -3% | nt | ? | -80* | -2%
CCOC(=O)c1c(NC(=O)/C=C/C(=O)O)sc(C)c1-c1ccc(Cl)cc1 | ? | ? | ? | -71* | 1%
O=C(c1cccc(C(F)(F)F)c1)C1CCCN(Cc2cccc(OCCO)c2)C1 (stereo not given) | -7% | i | nt | -62* | -1%
COc1ccc(CC2(CO)CCN(Cc3cc4ccccc4o3)CC2)cc1 | -14% | i | -25% | -80* | 0%
NS(=O)(=O)c1ccc(N/N=C/c2ccccc2Br)cc1 | -20% | i | -6% | -106* | 0%
N#Cc1nc(N2CCCCC2)nc(N2CCOCC2)n1 | -12% | i | ? | -55* | 3%
Cc1cc(-c2cc(F)cc3c2OC(CNC(=O)[C@@H]2CCC(=O)N2)C3)ccc1F (stereo not given in full) | nt | i | nt | nt | nt
Cc1cc(OCCN2CCC(Cc3ccccc3)CC2)ccc1[N+](=O)[O-] | -20% | i | ? | -74* | 3%
COc1ccccc1OC(C)C(=O)Nc1nc(-c2ccc(S(=O)(=O)N3CCOCC3)cc2)cs1 (stereo not given) | -23% | ? | 5% | 0 | -8%
CCn1c(SCC(=O)Nc2nncs2)nnc1C(C)NC(=O)c1ccccc1Br (stereo not given) | -18% | i | -25% | -20 | 1%
CCOP(=O)(OCC)c1nc(-c2ccccc2)oc1NCc1ccccc1 | -4% | i | 5% | -25 | -1%
COc1ccc(NS(=O)(=O)c2cccc(C(=O)NCc3ccccc3CN3CCOCC3)c2)cc1 | -21% | i | -34% | -11 | nt
O=c1c2sc3ccccc3c2n(Cc2cccc(C(F)(F)F)c2)c(=O)n1Cc1ccco1 | -22% | i | 4% | nt | nt
O=C(C(Br)=Cc1ccccc1)c1ccccc1 | -12% | ? | 20µM* | -110* | nt
COCCNC(=O)Cn1cc(S(=O)(=O)N2CCN(c3ccccc3F)CC2)c2ccccc2c1=O | -11% | i | -15% | -6 | 4%
O=C1COc2ccc(C(=O)COC(=O)c3nc(Cl)ccc3Cl)cc2N1 | -5% | i | -12% | 2 | 2%
COc1ccc2c(c1)CC/C(=C\Nc1ccc3c(c1)OCO3)C2=O | ? | i | 45% | -87* | 1%
O=C(CSc1n[nH]c(-c2ccccn2)n1)Nc1ccc(F)cc1 | -14% | i | ? | 13 | 1%
CCc1ccc(CNC(=O)c2ccc(CSc3nc4ccncc4n3Cc3ccccc3)cc2)cc1 | -2% | nt | nt | nt | nt
C=CCC(Nc1ccccc1)C12C=CC(O1)C(C(=O)OC)=C2C(=O)OC (stereo not given) | -33% | nt | ? | -113* | 2%
Clc1ccc(-n2nnnc2Sc2ncnc3sccc23)cc1 | -28% | nt | ? | -120* | nt
CCC(=O)N(C1=C(NC)C(=O)c2ccccc2C1=O)C(C)C | ? | ? | nt | 133 | 4%
SMILES | USP1 inh | S2 tox | ATXN2 expr inh | IL-1B inflam inh | USP2a inh
c1ccc2c(NCC3CCCO3)nc(N3CCCCC3)nc2c1 (stereo not given) | -15% | ? | -26% | 0 | -1%
CN(C(=O)c1cnn(-c2ncc3c(n2)-c2ccccc2CCC3)c1C1CC1)C1CCOC1 (stereo not given) | nt | i | nt | nt | nt
Nc1nonc1C(=O)NCCNCc1ccccc1OCc1ccccc1F | -18% | i | -32% | -28 | 2%
COc1ccc(C(CC(=O)c2ccc(O)cc2)S(=O)(=O)c2ccc(C)cc2)cc1 (stereo not given) | -5% | i | 74% | -51* | -7%
CCOc1cc(C2c3c(oc4ccccc4c3=O)C(=O)N2Cc2ccc3c(c2)OCO3)ccc1O (stereo not given) | -8% | i | 5% | nt | nt
Cc1cc([N+](=O)[O-])nn1CCCC(=O)NCc1ccc(F)cc1 | -12% | i | -9% | -24 | 3%
Cc1ccccc1Oc1ncnc(N)c1[N+](=O)[O-] | -16% | i | 1% | -1 | 4%
